Measurements from ChEMBL document CHEMBL1157539, “Thousands of chemical starting points for antimalarial lead identification” (Nature, 2010).

These compounds were tested on Plasmodium falciparum (assay: GSK_TCMDC: Inhibition of Plasmodium falciparum Dd2 in whole red blood cells, using parasite LDH activity as an index of growth. Test compounds present at 2uM).
Type: functional

How did the Inhibition turn out when `O=C(O)C(F)(F)F.c1cc(CN2CCCCC2)cc(-c2ccc(-c3nc4ccccc4[nH]3)s2)c1` was run?
The Inhibition was 100%.

How did the Inhibition turn out when `COc1cccc2c(N/N=C/c3ccccc3[N+](=O)[O-])ccnc12` was run?
Its Inhibition is 43%.

`O=C(NCc1ccc(F)cc1)c1ccc(N2CCN(c3ccncc3)CC2)cn1.O=C(O)C(F)(F)F` was tested. Which Inhibition did it give?
The Inhibition was 81%.

`c1ccc(COc2ccc(Cn3ccc(-c4ccc(-n5ccnc5)cc4)n3)cc2)cc1.c1ccc(COc2ccc(Cn3nccc3-c3ccc(-n4ccnc4)cc3)cc2)cc1` was tested. Which Inhibition did it give?
Its Inhibition is 67%.

For `Cl.NC(=O)c1cccc(Nc2nccc(Nc3ccc(Oc4ccc5ccccc5c4)cc3)n2)c1`, which Inhibition is on record?
Its Inhibition is 31%.

Which Inhibition does the source give for `CN1CCN(CCCN(Cc2csc(-c3ccc(CNCc4ccccc4)cc3)n2)C(=O)Nc2ccc3ccccc3c2)CC1.O=C(O)C(F)(F)F` here?
Its Inhibition is 63%.

With `Cc1nc2nc(N)nc(N)c2c(C)c1Cc1ccccc1I.Cl` as the compound, how does the Inhibition read?
The Inhibition was 0%.

`Cc1cc(NC(=O)NCCN2CCC(NS(=O)(=O)c3ccc(C(F)(F)F)cc3)C2)c2ccccc2n1.O=C(O)C(F)(F)F` (stereo not drawn) was tested. Which Inhibition did it give?
Its Inhibition is 39%.

How did the Inhibition turn out when `Cc1cc2nc(-c3ccc(/C=C/C(=O)NC4CCN(Cc5ccccc5)CC4)cc3)[nH]c2cc1C` was run?
Its Inhibition is 89%.

With `COc1cccc(C(=O)Nc2ccc(Nc3nc(C)cc(N(C)C)n3)cc2)c1` as the compound, how does the Inhibition read?
The Inhibition was 33%.

`CS(=O)(=O)c1cccc(-c2ccc3oc(C(N)=O)c(NC(=O)c4cccs4)c3c2)c1` was tested. Which Inhibition did it give?
Its Inhibition is 77%.

`CN1CCCN(Cc2cccc(-c3cccc(NS(=O)(=O)c4cccc5cccnc45)c3)c2)CC1.O=C(O)C(F)(F)F` was tested. Which Inhibition did it give?
The Inhibition was 74%.

Which Inhibition does the source give for `N#Cc1ccc2[nH]cc(-c3cn4cc(SC5CCCC5)ccc4n3)c2c1` here?
The Inhibition was 21%.
